Screening data: PubChem BioAssay, National Center for Advancing Translational Sciences (NCATS)
RGS4 inhibitor – inhibitors of human regulator of G protein signaling 4; P49798; Transcreener GDP fluorescence polarization, RGS4-accelerated GTP hydrolysis; Potency, µM (top dose mostly 114 µM), for inactives: at the top dose activity change, negative = inhibition, hits mostly inhibitors; actives 0.039% (n = 390,000); active = well fitted inhibition curve with a large enough effect; inconclusive = small, poorly fitted or top-dose-only effect; inactive = no such curve, though single readings can be large or run the other way; also: potency is read from the fitted curve at half-maximal effect; % is scaled to controls: 0 for no effect and ±100 for the full control effect; nearly all actives have a fitted effect of over 75% in size
Target sequence (P49798 whole entry, looked up): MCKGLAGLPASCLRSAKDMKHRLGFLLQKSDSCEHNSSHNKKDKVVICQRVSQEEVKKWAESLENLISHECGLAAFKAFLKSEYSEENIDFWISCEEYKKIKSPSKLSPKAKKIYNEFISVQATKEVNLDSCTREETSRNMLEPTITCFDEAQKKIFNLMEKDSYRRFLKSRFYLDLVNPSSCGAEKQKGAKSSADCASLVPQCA
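MLSMR compounds (23 nl, pin-transferred) preincubated 10 min at room temperature with a 500nM (2x) first reagent, then RGS4 at 900nM (2x) plus Transcreener GDP mix added; fluorescence polarization (620/688 nm) read before and after 90 min at 30 °C.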
D3 ag – D3 dopamine receptor (human) agonism; max activation, %; P35462; actives 0.58% (n = 410,000); D3R DiscoveRx beta-arrestin cells, luminescence, 90 min; in the data active = max activation above about 30%; also: 0% is about no effect
Target sequence (P35462 whole entry, looked up): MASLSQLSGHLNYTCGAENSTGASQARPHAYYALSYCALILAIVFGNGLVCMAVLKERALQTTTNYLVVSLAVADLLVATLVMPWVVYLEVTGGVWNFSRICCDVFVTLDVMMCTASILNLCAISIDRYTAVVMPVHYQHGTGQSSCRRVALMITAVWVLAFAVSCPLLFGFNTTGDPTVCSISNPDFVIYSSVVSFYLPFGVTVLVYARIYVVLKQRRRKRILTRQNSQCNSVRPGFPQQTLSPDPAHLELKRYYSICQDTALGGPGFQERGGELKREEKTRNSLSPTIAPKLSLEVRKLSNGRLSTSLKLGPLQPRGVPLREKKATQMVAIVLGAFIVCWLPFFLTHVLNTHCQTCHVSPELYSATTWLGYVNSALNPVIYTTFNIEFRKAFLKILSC
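Agonist-mode cell screen: cells plated at 1500/well and incubated overnight at 37 °C, then exposed to library compounds for 90 min at 37 °C. Detection reagent was added for 30–60 min at room temperature, and luminescence was read.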
LDHA inh – inhibitors of human lactate dehydrogenase A; AID 1347041; purified LDHA, NADH/diaphorase-resazurin fluorescence; hits give low values; activity change, % (values are at about 110 or 230 µM); P00338; actives 0.15% (n = 480,000); in the data active = activity change below about -30%; inconclusive = mostly about -25% to -30%;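 also: plate controls were DMSO wells for no effect and wells without enzyme for full effect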
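Enzyme activity of human lactate dehydrogenase 5 (2 nM; 0.06 mM NADH, 0.2 mM pyruvate, 5 min, RT) is measured via a resazurin/diaphorase fluorescence readout of residual NADH.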
PI4K2A inh – PI4K2A (human) kinase inhibition | purified PI4K2A, ADP-Glo luminescence, 1 h; hits give low values | activity change, negative = inhibition, % at 76.9 µM | actives 0.13% (n = 420,000); in the data active = activity change below about -50%; inconclusive = mostly about -30% to -49%;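 also: -100% = wells without enzyme as full effect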
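In this quantitative HTS, ADP production by PI4K2A was quantified luminescently after 1 h at ambient temperature; 100 microM adenosine served as plate-quality control.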
Akt phos inh – blocks phosphorylation of Akt. Neuro2A IGF-stimulated pAkt S473 HTRF, 20 min; hits give low values. actives 0.32% (n = 360,000). activity change, % for hits at 50 µM; in the data active = activity change below about -80%; inconclusive = mostly about -51% to -80%; also: % is scaled to controls: 0 for no effect and ±100 for the full control effect
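Single-point screen (50 µM final compound) in Neuro2A cells stimulated 20 min with 6 nM IGF at 37 deg C. After lysis, Ser473-phosphorylated Akt read by HTRF (ex 330 nm, em 615/665 nm) as the 665/615 ratio.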
D3 antag – D3 dopamine receptor (human) antagonism; P35462; D3R cells, DiscoveRx beta-arrestin luminescence, antagonist mode; hits give low values; max response, negative = inhibition, %; actives 2.5% (n = 360,000); AID 652054; in the data active = max response below about -50%; inconclusive = no clear call, values can overlap the other calls; also: % is scaled to controls: 0 for no effect and ±100 for the full control effect
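Cells expressing the human receptor were seeded at 1500 cells/well, incubated overnight at 37 degrees C in 5% CO2, then exposed to library compounds with dopamine controls for 90 minutes at 37 degrees C before luminescent detection.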
* = called active by the depositor; i = inactive; ? = inconclusive; · = no result given; ! = a repeat was not active; [ ] = dose if it differs, or a comment. Rows were chosen to be rich in hits. Some 2.8% of all compounds tested hit in one or more screens of this group.

SMILES | RGS4 inhibitor | D3 ag | LDHA inh | PI4K2A inh | Akt phos inh | D3 antag
COc1ccccc1/C=C/CN1CCN(Cc2ccc(F)cc2)C(CCO)C1 (configuration not stated) | -12% | -43 | -2 | 3 | i | -82*
COc1ccc(Br)cc1-c1nc(C)c(C(=O)Nc2ccccc2)s1 | · | · | 10 | · | · | ·
Cn1cc(C(=O)NC2CC2)c(-c2ccc3c(c2)OCCCO3)n1 | · | · | 1 | · | · | ·
O=[N+]([O-])c1cnc(Sc2ccncn2)s1 | ? | -27 | 3 | -14 | i | -125*
CCOC(=O)C(=Cc1ccc(-n2cncn2)cc1)C(=O)OCC | ? | -17 | 0 | 7 | i | -64*
CCCCCC(=C/c1ccccc1)/C=N/Nc1nc2ccccc2[nH]1 | · | · | 8 | · | · | ·
COC(=O)CSc1[nH]c2ccc(Br)cc2c1[N+](=O)[O-] | -32% | -1 | 4 | -1 | i | 7
CCN(CC(=O)Nc1ccc([N+](=O)[O-])cc1OC)c1ccccc1 | 1% | -2 | -2 | -1 | i | -68*
Cc1nn(Cc2n[nH]c(=S)n2Cc2ccccc2)c(C)c1Cl | -47% | -1 | -3 | -10 | i | -87*
Cc1oc(-c2cccs2)nc1CC(=O)NCc1ccc(CN2CCCCC2)cc1 | · | · | 0 | · | · | ·
Cc1ccc2[nH]cc(C(=O)CN3CCN(c4ccccn4)CC3)c2c1 | -7% | -16 | 3 | -1 | i | -20
NC(CO)c1csc(Nc2ccc(C(F)(F)F)cn2)n1 (configuration not stated) | · | 8 | -6 | 0 | i | 0
Cn1c(=O)c(-c2ccccc2)cc2ccccc21 | -17% | 47* | -5 | 7 | i | 4
Nc1nc(O)c(N=Nc2ccc(S(N)(=O)=O)cc2)c(=O)[nH]1 | -9% | 6 | 4 | 4 | i | -15
COC(=O)C(Cc1ccccc1)OS(N)(=O)=O (configuration not stated) | -17% | -12 | -6 | 0 | i | -58*
CC(C)C(=O)N1N=C(c2ccc(NS(C)(=O)=O)cc2)CC1c1ccc(F)cc1 (configuration not stated) | · | · | 1 | · | · | ·
Cc1ccc2c(C)ccc(O)c2n1 | 20% | -7 | 11 | 0 | i | -79*
COc1ccccc1NC(=O)CSc1nnc(C2CCCCC2)n1-n1cccc1 | · | · | 4 | · | · | ·
Cc1cc(C(=O)COC(=O)c2ccc(O)cc2)c(C)n1Cc1ccco1 | -25% | 5 | 0 | 3 | i | -15
O=C(NC12CC3CC(CC(C3)C1)C2)c1ccc2c(c1)CCC2 | · | · | 5 | · | · | ·
CCc1ccc(S(=O)(=O)NC(=S)NC2CCCCC2)cc1 | -44% | -5 | -10 | 4 | i | -67*
Fc1ccc(-n2cc(-c3ccccc3)c3c(N4CCOCC4)ncnc32)cc1 | -4% | -11 | 2 | -1 | i | ?
C/C(=N/OC(=O)c1ccc(-c2ccccc2)cc1)c1cccs1 | · | · | 10 | · | · | ·
O=C(CN1CCN(c2ccccn2)CC1)N1c2ccccc2Sc2ccc(C(F)(F)F)cc21 | 3% | -9 | 0 | 1 | · | -62*
C=CCn1c(N)c(C(=O)OCC)sc1=S | -3% | 4 | 2 | -5 | i | 9
SMILES | RGS4 inhibitor | D3 ag | LDHA inh | PI4K2A inh | Akt phos inh | D3 antag
FC(F)(F)c1cc(-c2ccccc2)nc(SCc2ccccn2)n1 | · | · | -3 | · | · | ·
CCCSc1nsc(NC(=O)C(c2ccccc2)c2ccccc2)n1 | -14% | -9 | -1 | 24 | i | -71*
CC(=O)Oc1ccc(C(=O)Nc2ccccc2C(=O)N2CCCC2)cc1 | 38% | 7 | -7 | -1 | i | -8
CS(=O)(=O)N1CCC(NC(=O)c2ccccc2C(=O)c2ccccc2)CC1 | · | · | -1 | · | · | ·
COc1ccc(OC)c(NC(=S)Nc2ccccc2)c1 | -29% | -6 | 2 | 0 | i | -18
Cc1oc(-c2ccccc2Cl)nc1CSc1nc2c(c(=O)[nH]1)CCCC2 | -21% | 30* | -5 | -2 | i | 113
O=C(CN1C(=O)CSc2ccc(S(=O)(=O)N3CCOCC3)cc21)NCCCN1CCc2ccccc2C1 | 28%[56.9 µM] | -11 | -6 | 3 | i | -62*
N#CC1=C(N)Oc2c(oc(CO)cc2=O)C1c1cccc(C(F)(F)F)c1 (configuration not stated) | · | · | -5 | · | · | ·
Cc1ccccc1NC1=C/C(=N\S(=O)(=O)c2ccc(C(=O)O)cc2)c2ccccc2C1=O | -29% | -20 | 58 | ? | i | -97*
COc1ccc(C2=NOC(Cn3nc(C(=O)NCc4cccc(Br)c4)cc3-c3ccccc3)C2)cc1 (configuration not stated) | 4% | 2 | -5 | 0 | i | 34
CC(C)[C@@H](C(=O)NCC1CCC(C(=O)O)CC1)n1nnc2ccccc2c1=O (some centres not stated) | 33% | -4 | -7 | -11 | i | -57*
c1ccc(CC2CNc3ccccc3CN2)cc1 (configuration not stated) | -5% | -5 | -1 | -3 | i | -52*
Cc1ccc2c(Cl)cc(Cl)c(O)c2n1 | 21% | -18 | 17 | -6 | i | -110*
N#Cc1ccc(C(=O)NC2CCC3CCCCC3C2)cc1 (configuration not stated) | · | · | 1 | · | · | ·
Cc1ccccc1C(=O)OC(C)CN1CCCCC1 (configuration not stated) | · | · | -6 | · | · | ·
CCOC(=O)Nc1nc(-c2ccccc2)c(C(=O)c2ccccc2)s1 | 7% | -10 | 1 | 8 | · | ?
CN(Cc1ccccc1)C(=O)Nc1ccc(Cl)cc1 | 3% | -4 | -5 | 5 | i | 0
COc1ccc(Cl)cc1NC(=O)c1cnc(Nc2ccccc2OC)c2ccccc12 | · | · | 19 | · | · | ·
Cc1ccccc1N(C)S(=O)(=O)c1ccc2[nH]cc(C(=O)NCC3CCCO3)c(=O)c2c1 (configuration not stated) | -16% | 9 | -2 | 9 | i | -69*
CC1(C)NC(=O)N(c2ccc([N+](=O)[O-])c(C(F)(F)F)c2)C1=O | -5%[56.9 µM] | 36*! | -4 | -3 | i | 16
O=c1[nH]c2ccccc2cc1-c1noc(-c2cccnc2)n1 | -3% | 48* | 1 | -4 | i | 8
C=CCc1cc(C)ccc1OCC(O)CN1CCN(c2ccccc2)CC1 (configuration not stated) | 13% | 75* | -13 | -2 | · | -24
O=C1C=C(c2ccc(CO)cc2)C[C@@H](c2ccc3c(c2)OCO3)C1 | 2% | -27 | -4 | -1 | i | -51*
Cc1[nH]c2c(Cl)cccc2c(=O)c1CN1CCCCCC1 | 7% | -15 | 2 | 2 | i | -90*
CC(C)CN1CCC(C(=O)NC(c2ccc(F)cc2)c2ccc3ccccc3n2)CC1 (configuration not stated) | · | -14 | -10 | 5 | i | ?
COc1ccc2nc(/C=C/c3cccc(O)c3)sc2c1 | · | · | -22 | · | · | ·
